According to PubChem BioAssay AID463190 (Sanford-Burnham Center for Chemical Genomics, 2010):
The campaign covered roughly 330,000 compounds. About 7,300 (2.2%) were called active.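 The calls were made as follows: active = inhibition of at least 40%; inactive = the rest.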 For the sample, actives were picked, then their nearest neighbours and some compounds at random.

assay: growth inhibition of tim10-1 ts yeast – luminescence, uHTS, primary screen (AID 463190);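 also: mutant grown at 25 °C; 0% = DMSO wells with yeast and 100% = wells holding no yeast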; conditions: S. cerevisiae tim10-1 ts strain growth, BacTiter-Glo, 24 h; at 20 µM; active compounds read high

| SMILES | inhibition |
| --- | --- |
| CCOC(=O)c1c(NC(=O)C2CC=CCC2C(=O)O)sc(C)c1CC (stereo not drawn) | 15.4% (inactive) |
| COc1ccc(OCC(=O)Nc2ccc(NC(=O)c3ccco3)c(C)c2)cc1 | -11.8% (inactive) |
| Cc1ccnc(N2CCN(C(=O)CSc3nc4ccccc4nc3N3CCCCC3)CC2)c1 | 2.78% (inactive) |
| COc1ccc(-n2nc(C(=O)NCC(=O)N3CCN(c4ccccc4OC)CC3)c3ccccc3c2=O)c(OC)c1 | 1.49% (inactive) |
| Cc1ccc(-c2cn3cc([N+](=O)[O-])ccc3n2)cc1 | -1.69% (inactive) |
| CCCCN=C1C([N+](=O)[O-])=CC=C2C1=NC1(CCCCC1)N2O | 9% (inactive) |
| O=C1C(Cc2ccc(O)cc2)NC(=S)N1Cc1ccccc1 (stereo not drawn) | -2.4% (inactive) |
| CCc1ccc2oc(-c3ccc(N)cc3)nc2c1 | 41.3% (active) |
| O=C(Cn1nc(Cc2cccnc2)c2ccccc2c1=O)NCC1COc2ccccc2O1 (stereo not drawn) | 14.3% (inactive) |
| CCOC(=O)C1Sc2[nH]c(=O)sc2C(c2ccc(Cl)cc2)C1C(=O)OCC (stereo not drawn) | 48.6% (active) |
| COc1ccc(C(=O)N2CC3(C)CC2CC(C)(C)C3)cc1OC (stereo not drawn) | 19.6% (inactive) |
| Cc1sc2c(c1C)c(=O)n(-c1ccccc1)c1nncn21 | 20.4% (inactive) |
| COc1ccc(-n2cc(-c3ccccc3)c3c(=S)nc[nH]c32)cc1 | 40.1% (active) |
| Cc1ccc(CCNC(=O)C2CCN(S(=O)(=O)N3CCCC3)CC2)cc1 | 4.68% (inactive) |
| CCc1ccc(C(=O)NC(=S)Nc2ccccc2N2CCOCC2)cc1 | 40.2% (active) |
| Cc1ccc(S(=O)(=O)N2CCC(C(=O)NCCC3=CCCCC3)CC2)cc1C | -3% (inactive) |
| NS(=O)(=O)c1ccc(N=Nc2c(O)[nH]c3ccc(Br)cc23)cc1 | -13% (inactive) |
| O=C(O)c1cccc(NC(=S)N/N=C/c2c[nH]c3ccccc23)c1 | 19% (inactive) |
| CCSc1ncnc2c(C#N)c3n(c12)CCCCC3 | -13.6% (inactive) |
| Cn1cc(/C=C/C(=O)N2CCCC(C(=O)c3ccc(C(F)(F)F)cc3)C2)cn1 (stereo not drawn) | 24.9% (inactive) |
| COc1ccc(Cc2nnc(SCC(=O)Nc3ccc(C)c(C)c3)o2)cc1OC | 7.89% (inactive) |
| Cc1cc(F)ccc1NC(=O)C(C)n1c2ccccc2c2nc(=O)cc(C)n21 (stereo not drawn) | 13.9% (inactive) |
| O=C(CSc1nc(Nc2ccccc2)nc(N2CCOCC2)n1)Nc1cc(Cl)ccc1O | -0.275% (inactive) |
| Cc1cccc(NC(=S)Nc2ccc(Cl)c(Cl)c2)c1 | 49.9% (active) |

| SMILES | inhibition |
| --- | --- |
| COc1cccc(CNC(=O)C2CCN(S(=O)(=O)c3cccc4cccnc34)CC2)c1 | 13.9% (inactive) |
| O=C(NC1CCCCCC1)c1cccnc1Sc1ccc(Cl)cc1 | 17.4% (inactive) |
| COc1ccc(/C=C(\C#N)C(=O)OCC(=O)N(C)C2CCS(=O)(=O)C2)cc1 (stereo not drawn) | -4.56% (inactive) |
| CCN(C(=O)COC(=O)c1ccccc1O)c1cccc2ccccc12 | 24.2% (inactive) |
| O=C(Nc1nnc(SCc2c(Cl)cccc2Cl)s1)C1CCCO1 (stereo not drawn) | 42.5% (active) |
| CC(=O)c1cc(C#N)c(SCC(=O)Nc2nccs2)nc1C | -56.3% (inactive) |
| COCCCNS(=O)(=O)c1cccc(S(=O)(=O)c2cccc(S(=O)(=O)NCCCOC)c2)c1 | 2.99% (inactive) |
| Cc1ccsc1C(=O)OCC(=O)c1cc(C)n(CC2CCCO2)c1C (stereo not drawn) | 33% (inactive) |
| CC(=O)N/C(=C\c1ccccc1)C(=O)OC(C)C(=O)N(C)c1ccccc1 (stereo not drawn) | 4.65% (inactive) |
| N#Cc1ccc(CSc2ncccn2)cc1 | -2.68% (inactive) |
| N/C(=N\OC(=O)CCc1ccccc1)c1cccnc1 | 21.7% (inactive) |
| Cc1ccc2nc(N3CCN(C(=O)c4ccco4)CC3)sc2c1 | 6.64% (inactive) |
| CCOc1ccccc1Nc1nnc(SCC(=O)Nc2cc(C)on2)s1 | 14.3% (inactive) |
| C/C=C/C=C/C(=O)OCC(=O)Nc1ccc(Cl)cc1 | 15.8% (inactive) |
| Cc1ccc(Cl)cc1NC(=O)C1CCCN(c2cnccn2)C1 (stereo not drawn) | 12.5% (inactive) |
| CCOC(=O)c1c(C)oc2cc(Sc3ccccc3)c(O)c(O)c12 | 34.3% (inactive) |
| COc1cc(C(=O)Nc2nccs2)cc(OC)c1OC | 43.9% (active) |
| O=C(Cc1c(F)cccc1Cl)Nc1ncc([N+](=O)[O-])s1 | 32.8% (inactive) |
| O=C(Oc1ccc([N+](=O)[O-])cc1)c1ccc(Cl)c(S(=O)(=O)N2CCCCC2)c1 | 38.7% (inactive) |
| O=C(COC(=O)/C=C/c1ccc(S(=O)(=O)N2CCCCCC2)cc1)NCc1ccccc1Cl | 35.9% (inactive) |
| COc1ccc(N(CC(=O)N/N=C/c2cccs2)S(=O)(=O)c2ccc(OC)c(OC)c2)cc1 | 11.7% (inactive) |
| COc1cccc(NS(=O)(=O)c2ccc3[nH]cc(C(=O)NCCCOC(C)C)c(=O)c3c2)c1 | 19.3% (inactive) |
| O=C(Nc1cc(S(=O)(=O)N2CCOCC2)ccc1Cl)c1cc(=O)c2ccccc2o1 | 19.5% (inactive) |
| COc1ccc2[nH]c(C(=O)N/N=C/c3cc(OC)c(OC)c(OC)c3)cc2c1 | 20.1% (inactive) |

| SMILES | inhibition |
| --- | --- |
| NC(=O)NC(CC(=O)NNC(=O)c1ccccn1)c1ccc(Cl)cc1 (stereo not drawn) | 8.52% (inactive) |
| CCC(C)[C@@H](C(=O)N1CCNCC1)n1cc(CCCCN)nn1 (stereo partly drawn) | -13.3% (inactive) |
| CCc1ccccc1N1CN(Cc2ccco2)CNC1=S | 17.4% (inactive) |
| COc1ccc(Nc2cc(=O)n(-c3ccccc3)c3c2c(=O)n(C)c(=O)n3C)cc1 | 14.6% (inactive) |
| Cc1c(C(=O)NCCN2CCOCC2)sc2nc(-c3ccc(F)cc3)cn12 | 4.04% (inactive) |
| CSc1nnc(NC(=O)c2nc(S(=O)(=O)Cc3ccc(C)cc3)ncc2Cl)s1 | 41% (active) |
| CCCc1[nH]nc2c1C(c1ccc(OC)c(Cn3nc(C)c(Br)c3C)c1)C(C#N)=C(N)O2 (stereo not drawn) | 11.3% (inactive) |
| Cc1cc(C)c(NC(=O)CN2C(=O)NC(Cc3ccccc3)C2=O)c(C)c1 (stereo not drawn) | -9.44% (inactive) |
| O=C(CCNC(=O)c1ccccc1)Nc1nc2ccccc2s1 | -11% (inactive) |
| O=C(NCc1ccco1)c1nc2ncccn2n1 | 1.9% (inactive) |
| COc1ccc(/C(N)=N/OC(=O)CCCc2ccccc2)cc1 | 45.1% (active) |
| CSc1ccc(S(=O)(=O)NC2CCCCC2)cc1 | 45.6% (active) |
| CCOC(=O)c1c(CN2CCOCC2)n(-c2ccccc2)c2ccc(O)cc12 | 45% (active) |
| CCC(=O)Nc1nnc(S(=O)(=O)N(CC(C)C)c2ccccc2)s1 | -0.846% (inactive) |
| Cc1nnnn1/C(=C\c1ccccc1)C(=O)OCC(=O)N1CC2(C)CC1CC(C)(C)C2 (stereo not drawn) | 56.1% (active) |
| COC(=O)c1cc2c(N)c(C(=O)c3ccc(Cl)cc3)sc2nc1C(OC)OC | 10.6% (inactive) |
| O=C(NCc1ccco1)C1(c2ccc(Cl)cc2)CCCC1 | 29.4% (inactive) |
| Cc1sc2ncnc(SCC(=O)Nc3ccc(CN4CCCC4)cc3)c2c1C | 46.3% (active) |
| Brc1ccc(-c2nnc(-c3ccccc3)o2)o1 | -6.79% (inactive) |
| Cc1cccc(C(=O)NCC(=O)OCC(=O)N2CC3(C)CC2CC(C)(C)C3)c1 (stereo not drawn) | 15.2% (inactive) |
| N/C(=N\OC(=O)N1c2ccccc2Sc2ccccc21)c1ccc(Br)cc1 | 8.49% (inactive) |
| COc1cc(SC)ccc1C(=O)NNC(=O)C1COc2ccccc2O1 (stereo not drawn) | 5.41% (inactive) |
| CC(=O)N1CCCc2cc(S(=O)(=O)N3CCCC(C(=O)N4CCN(c5cccc(Cl)c5)CC4)C3)ccc21 (stereo not drawn) | 10.1% (inactive) |
| CCOC(=O)c1c(-c2ccccc2)oc2ccc(OCC(N)=O)cc12 | 18.7% (inactive) |

| SMILES | inhibition |
| --- | --- |
| Fc1ccc(N2CCN(Cc3cnc(Oc4ccc(Br)cc4)s3)CC2)cc1 | 42.4% (active) |
| COc1ccc2nc(/N=C(\N)NC(=O)Nc3ccccc3)nc(C)c2c1 | 50% (active) |
| Cc1cc(C)n(-c2nc(SCC(=O)N3CCCC3)c3c4c(sc3n2)CCCC4)n1 | 52.2% (active) |
| C/C(=N\NC(=S)NCc1ccccc1)C1CCCCC1 | 42.6% (active) |
| C=CCn1c(SCC(=O)Nc2ccc(NC(C)=O)cc2)nc2sc(C)c(C)c2c1=O | 15.8% (inactive) |
| CCOc1ccc(C(C)NC(=O)CN2C(=O)NC3(CCCCC3)C2=O)cc1OCC (stereo not drawn) | 0.453% (inactive) |
| C=CCNC(=S)NNC(=O)COc1c(Cl)cc(Cl)cc1Cl | 37.3% (inactive) |
| CCNc1nc(NCC)nc(N(C)n2cnnc2)n1 | 13.1% (inactive) |
| COc1ccc(N2CCN(C(=O)/C(C#N)=C/c3ccccc3)CC2)cc1 | 18.8% (inactive) |
| CC(C)(C)OC(=O)C[C@@H]1C/C=C\C[C@@H](CC(=O)N[C@H](CO)Cc2ccccc2)C(=O)NCCOC1=O | -5.51% (inactive) |
| CCc1ccc2nc(N(CCCN(C)C)C(=O)c3ccc4c(c3)OCCO4)sc2c1 | 16% (inactive) |
| CN(CC(=O)O)C(=O)c1ccccc1 | -0.243% (inactive) |
| CC(C)(C)c1cc(CN2CCN(CCC#N)CC2)cc(C(C)(C)C)c1O | -1.87% (inactive) |
| CC(=O)c1cccc(NC(=O)C2CCCN(S(=O)(=O)c3cccc4nonc34)C2)c1 (stereo not drawn) | -2.16% (inactive) |
| O=C(O)c1cccc2c1C(=O)N(C1CCCC1)C2 | 8.44% (inactive) |
| O=C(NCc1ccccc1Cl)C1CCCO1 (stereo not drawn) | 0.911% (inactive) |
| CCOC(=O)c1cc(-c2ccccc2C)n(Cc2cc(C)no2)n1 | 9.65% (inactive) |
| Cc1cc(C)cc(NC(=O)C2CCCN(S(=O)(=O)c3ccc4[nH]c(=O)ccc4c3)C2)c1 (stereo not drawn) | -13.6% (inactive) |
| COC(=O)c1c(NC(=O)COc2ccc(Cl)cc2Cl)sc2c1CC(C)(C)NC2(C)C | 43.6% (active) |
| CC1CCCCC1NC(=O)NC(=O)COC(=O)C1=NN(c2ccccc2)C(=O)CC1 (stereo not drawn) | -2.21% (inactive) |
| CCOC(=O)C1(S(=O)(=O)c2ccc(Cl)cc2)CCN(Cc2ccccc2)CC1 | 39.5% (inactive) |
